Assay results published in PubChem BioAssay AID463115 (University of Pittsburgh Molecular Library Screening Center, 2010).
Among all 220,000 compounds or so, about 130 (0.059%) were called active. For the sample, actives were picked, then their nearest neighbours and some compounds at random. Unmarked numbers belong to inactive results. No stated cut-off is given here; in the data, active means inhibition above about 25%; inactive means the rest.

target: Furin (Homo sapiens) (UniProt P09958); test: human furin inhibitors, primary screen, biochemical, fluorescence intensity (AID 463115); settings: purified furin, fluorogenic substrate cleavage, stronger effect = higher value; at 30 µM unless noted
Sequence (P09958 108-714 limits assumed): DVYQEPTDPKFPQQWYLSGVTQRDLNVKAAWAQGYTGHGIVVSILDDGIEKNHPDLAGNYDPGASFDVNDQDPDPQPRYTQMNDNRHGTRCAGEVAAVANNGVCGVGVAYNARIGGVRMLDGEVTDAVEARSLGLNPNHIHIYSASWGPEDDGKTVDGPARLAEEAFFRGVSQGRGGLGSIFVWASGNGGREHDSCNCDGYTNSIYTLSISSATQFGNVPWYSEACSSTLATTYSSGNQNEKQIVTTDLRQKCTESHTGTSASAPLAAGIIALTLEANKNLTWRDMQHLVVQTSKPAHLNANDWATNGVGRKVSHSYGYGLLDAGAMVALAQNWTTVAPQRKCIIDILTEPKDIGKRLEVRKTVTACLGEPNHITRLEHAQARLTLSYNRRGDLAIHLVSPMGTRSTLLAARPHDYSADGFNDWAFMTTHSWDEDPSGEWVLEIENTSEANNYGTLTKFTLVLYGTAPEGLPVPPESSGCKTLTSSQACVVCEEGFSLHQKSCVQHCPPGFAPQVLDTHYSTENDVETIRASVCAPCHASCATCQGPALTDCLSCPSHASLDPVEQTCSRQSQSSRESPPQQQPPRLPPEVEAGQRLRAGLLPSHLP

Going from `CC(C)C(=O)NCc1cc(-c2ccc(Cl)cc2)no1` to `Cn1c(SCC(=O)Nc2ccc(Cl)cc2)nc(O)cc1=O`, the inhibition falls from 2.24% to -15%.

Compared with `O=S(=O)(c1ccc(F)cc1)N1CCN(Cc2ccccc2C(F)(F)F)CC1`, `O=C(Nc1cccc(Cl)c1)c1cc([N+](=O)[O-])ccc1N1CCN(CCO)CC1` is lower in inhibition: -12.9% for the first, -21.2% for the second.

First: O=c1oc2ccccc2cc1-c1cn(-c2ccccc2)c(=S)[nH]1
Second: Oc1ccccc1N1CCN(C(=S)NCc2ccccc2)CC1
The inhibition of the first is lower: -34.3% for the first, -19.1% for the second.

Compared with `S=c1[nH]nc(NCCc2ccccc2)s1`, `O=C1CCCC(O)=C1C=NCCc1ccccc1` is lower in inhibition: -19.4% for the first, -20.8% for the second.

Compared with `CC(C)(C)C(=O)OCc1nc(-c2ccc(O)c(O)c2)cs1`, `Cc1nc(CNS(=O)(=O)c2cc([N+](=O)[O-])ccc2C)cs1` is higher in inhibition: -19.6% for the first, 10.1% for the second.

Going from `CCN(CC)c1ccc(NC(=O)C2CCC(CNc3c(N4CCCC4)c(=O)c3=O)CC2)c(C)c1` (centres undefined) to `CCO[C@H]1OC(C(=O)N2CCCCCCC2)=C[C@@H](c2ccc(C(F)(F)F)cc2)[C@@H]1CCCO`, the inhibition rises from -28.8% to -28%.

First: C[n+]1ccc(/C=C/c2c[nH]c3ccccc23)cc1
Second: COc1ccccc1N1CCN(/N=C\C(Br)=C\c2ccccc2)CC1
The inhibition of the first is higher: 3.06% for the first, -19% for the second.

Compared with `C=Cn1c(C(=O)O)ccc1-c1ccc(OC)cc1`, `CCCc1c(C(=O)O)cnn1-c1ccc(Cl)cc1` is lower in inhibition: -9.46% for the first, -33.8% for the second.

Going from `CC1CN(S(=O)(=O)c2ccc(C(=O)NN3CCN(C)CC3)cc2)CC(C)O1` (centres undefined) to `CSc1ccc(C(=O)C2CCCN(C(=O)c3ccc(C)nc3)C2)cc1` (centres undefined), the inhibition rises from -23.8% to -11.4%.

Going from `O=C(/C=C/c1ccc(Cl)cc1)Nc1ccc(Br)cn1` to `O=C(CSc1nc2ccc([N+](=O)[O-])cc2[nH]1)c1ccc(Cl)cc1`, the inhibition rises from -19.6% to -10.5%.

Compared with `C=C(C)C(=O)O[C@H]1C/C(C)=C\C(=O)/C=C(\C)[C@H](O)[C@@H]2OC(=O)C(=C)[C@@H]21`, `COC(=O)C1=C(N)Oc2c(oc(CO)cc2=O)C1c1c(F)cccc1Cl` (centres undefined) is lower in inhibition: -5.36% for the first, -27.8% for the second.

Going from `CCN(C(=O)CSc1nnc2ccccn12)C1CCS(=O)(=O)C1` (centres undefined) to `Cc1cc(NC(=O)CSc2nc3ccccc3n2CC(C)C)no1`, the inhibition rises from -27.8% to -16.9%.

First: NNC(=O)c1cnn(-c2ccccc2)c1C(F)(F)F
Second: Cc1nnsc1C(=O)N/N=C/c1cccc(C(F)(F)F)c1
The inhibition of the first is lower: -29% for the first, 0.985% for the second.

First: CCN=C1S/C(=C\c2cc(Br)ccc2OCC(=O)OCC)C(=O)N1CC
Second: C=CCOc1ccc(/C=N/NC(=O)C(C)Sc2ccccn2)cc1OCC (centres undefined)
The inhibition of the first is higher: -4.2% for the first, -21.6% for the second.

Compared with `N#Cc1ccccc1NC(=O)COc1c(Br)cc(Br)c2cccnc12`, `O=C(CNC(=O)COc1ccccc1)NCCc1ccccn1` is higher in inhibition: -14.7% for the first, -14% for the second.

Going from `S=C(NN=C1CCN(Cc2ccccc2)CC1)NC1CCCCC1` to `OCCC1CN(Cc2cccn2-c2nccs2)CCN1CCc1ccccc1` (centres undefined), the inhibition rises from -25.8% to -12.8%.

First: CCCC1OC23CCCCC2C(C#N)(C#N)C1(C#N)C(=N)O3 (centres undefined)
Second: CCC(C)(C)NC(=O)CN(C(=O)C(=O)Nc1ccc2c(c1)OCCO2)C(C)(C)CC
The inhibition of the first is higher: -12.5% for the first, -14.5% for the second.

First: COc1cc(C)c(S(=O)(=O)N2CCOCC2)c(C)c1C
Second: COc1ccc(O)c(C=Nc2cc(C)on2)c1
The inhibition of the first is higher: -15.3% for the first, -25.7% for the second.

Going from `CSc1nnc(SCc2nc3sc(C(=O)O)c(C)c3c(=O)[nH]2)s1` to `O=C(CC1SCCNC1=O)Nc1ccc(Cl)c(Cl)c1` (centres undefined), the inhibition falls from -6.65% to -21.8%.

Compared with `COc1ccc([N+](=O)[O-])cc1NC(=O)COC(=O)/C=C/c1ccco1`, `NS(=O)(=O)c1ccc(NC(=O)COC(=O)c2ccco2)cc1` is higher in inhibition: -30.9% for the first, -19.1% for the second.

`CCC(C)(C)NC(=O)C(c1cccc(OC)c1OC)N(CC(C)C)C(=O)CCC(=O)Nc1cc(C)on1` (centres undefined) and `CC(C)(C)NC(=O)c1cccc(NC(=O)Cc2ccc(Br)cc2)c1` are the same in inhibition: -14.8% for the first, -14.8% for the second.

Going from `CC(C)(C)NC(=O)/C(=C/c1cccnc1)NC(=O)c1ccco1` to `O=C(NNc1cc(Cl)ccc1Cl)c1cccnc1Cl`, the inhibition falls from -17% to -21.6%.

Compared with `CCOn1c(=O)c(=O)n(O)c2ccccc21`, `Fc1ccc(COc2cccc(-c3n[nH]c(=S)o3)c2)cc1` is lower in inhibition: -4.13% for the first, -11.9% for the second.

For `O=C(O)CC/C(=N\NC(=O)c1ccc(F)cc1)c1ccc(Br)cc1`, the inhibition was -17.1%.

First: CCOCN(C(=O)Cn1c(C(C)O)nc2ccccc21)c1c(C)cccc1CC (centres undefined)
Second: CC(C)c1cc(C(N)=O)c(NC(=O)c2cccc(COc3ccc(Br)cc3)c2)s1
The inhibition of the first is lower: -22.3% [at 20 µM] for the first, -15.1% [at 20 µM] for the second.

Compared with `Cc1oc(-c2ccccc2Cl)[n+]([O-])c1C`, `O=c1[nH][nH]c(C(F)(F)F)c1C=NCc1ccccc1Cl` is higher in inhibition: -9.84% [at 20 µM] for the first, -7.43% [at 20 µM] for the second.

Going from `CN(C)c1ccnc2sc3c(=O)n(-c4ccc(Cl)cc4)cnc3c12` to `O=c1[nH]c(CCl)nc2cc(-c3ccc(Cl)cc3)sc12`, the inhibition rises from -7.85% [at 20 µM] to -0.616% [at 20 µM].

Compared with `Cc1ccc(C2(C(F)(F)F)N=C3Sc4cc(C)cc(C)c4N3C(=O)N2)cc1` (centres undefined), `O=C1C=C(c2ccc(Cl)cc2)C(=O)N1Nc1ccccc1` is higher in inhibition: -11.5% [at 20 µM] for the first, -9.42% [at 20 µM] for the second.

Going from `Clc1ccc(-c2nnc(-c3ccccc3)nc2N2CCSCC2)cc1` to `Cc1cc(Cl)c(S(=O)(=O)N(C)C)cc1OCC(N)=O`, the inhibition falls from -4.61% [at 20 µM] to -12.9% [at 20 µM].

Work on `COC(=O)/C=C/C(=O)NCc1ccco1` yielded an inhibition of -23.2% [at 20 µM].

With `Cc1cc(N=CC2=C(O)CCCC2=O)no1` the inhibition was 42.3% (active).
